# Experimental data: PubChem BioAssay AID1159506 (National Center for Advancing Translational Sciences (NCATS), 2015)
# Whole data set: some 59,000 sequences, median the read-out near -0.00055, cut for the lowest 2% near -2. Only a selection was taken, and the lowest values are over-represented in it overall.
# Assay: Identification of proteins required for the processing of the EWS-FLI1 nascent transcript;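 also: robust z of luciferase light less the median z of siRNAs with the same seed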
# Details: TC32 Ewing sarcoma NR0B1-luc vs CMV-luc (EWS-FLI1 target promoter against control promoter), 48 h; screened at 20 nM (by protocol)
# Experimental: Ewing sarcoma (ES) cells depend on the EWS-FLI1 fusion transcription factor for cell survival. Using an assay of EWS-FLI1 activity and genome-wide siRNA screening we have identified proteins required for the processing of the EWS-FLI1 nascent transcript. Parallel genome-wide siRNA-mediated RNAi screens were conducted in Ewing sarcoma TC32 cell lines expressing a luciferase (luc) reporter protein driven by either the promoter of the EWS-FLI1 target gene NR0B1 (TC32-NR0B1-luc) or the CMV promoter (TC32-CMV-luc). Luciferase activity was assessed 48 hours post siRNA-transfection.
# Twenty microl of serum-free media containing Lipofectamine RNAiMax (0.05 microl) was added to wells containing siRNA (0.8 pmol). Lipid and siRNA were allowed to complex for 45 min at ambient temperature before addition of 600 cells in RPMI-1640, 20% FBS to yield final transfection mixtures containing 20 nM siRNA in RPMI-1640, 10% FBS. Luciferase expression was measured using OneGlo (Promega, Madison, WI). The genome-wide screening campaign was conducted using Ambion's human genome library version 4.1 (Ambion, Austin TX). This library targets approximately 21000 human genes, three siRNAs per gene. Each siRNA is arrayed in an individual well of a 384-well plate. Parallel transfections were conducted in TC32-NR0B1-luc and TC32-CMV-luc cell lines and luciferase expression (OneGlo, Promega) was assayed 48 h later on a PerkinElmer Envision 2104 Multilabel plate reader (PerkinElmer, Waltham, MA). Qiagen's AllStars Negative control was incorporated on all screening plates for normalization (16 wells per plate). Qiagen, Germantown, MDsiGL4 was incorporated as a positive transfection control (16 wells per plate) on all plates. […] The raw luciferase data for the NR0B1- and CMV-luc screens were normalized and z-score-MAD transformed using standard methods (Chung et al., 2008). The miRNA-like seed sequence of every siRNA was determined and the median z-score for all siRNA sequences with the same seed sequence was calculated. This z-score was subtracted from the z-score associated with each siRNA with that seed sequence to generate a seed-adjusted z-score value (Z) that was used when the results for the three siRNAs corresponding to each gene were compared (Marine et al., 2012)
row,Sequence,seed-corrected z-score
1,AUUAGAACUACAGCUCUCG against LOC648999,0.638
2,UGGAGUUCUUAUAAAAUGC against C15orf43,-0.277
3,UGUUUCUCUGACUUGAGUG against IFI27L2,-2.28
4,UCGCUGUCCUUUAAGAGGC against NKAIN4,-0.183
5,AUCGGUAUAGUUGAUGCAC against SCN10A,0.0881
6,UCAGCAACAACGGAUAUCG against PLEKHG7,-0.178
7,UGGUUGUUCAACGCUGUAG against MEA1,-0.557
8,UUGGUAUUGAUCGUUUAUG against DCUN1D1,1.03
9,UUGGUAUCAAGGUCUACAC against DENND4B,-0.319
10,GAAGCUAUCCCAGCUCUCA against RPL21P131,0.152
11,AAUAUCAAUACGAUCUCUG against SNAP23,-0.225
12,UUCUAUGAAAUCGUAAGGC against ME2,-0.054
13,ACCUUGACCAGAAAGCUGC against C20orf27,-0.672
14,UUUUUCUGAACUCUCGUCU against C1orf174,-1.93
15,UCUGGUAGUUCUUCAAGGC against LINC00238,0.0623
16,AACUUGGUAGCGGCUUUGG against CDHR1,-0.12
17,UGGUUGAUCAAUGCGAUAG against C11orf54,-0.331
18,UACCUGAAAACCUAGUUUC against TBPL1,-0.106
19,AGUGAUGAAAGCAAAGUAG against KCNK16,0.908
20,AAUGGUAGAACAUCCCUGC against RIN2,-0.24
21,AAUGCAACCACAGCUAUCC against THNSL1,0.294
22,UAAGCACACACAAUGGUAC against DLK2,0.0903

row,Sequence,seed-corrected z-score
1,UGUUUGACCAUUCCGUAUC against VRK1,0.29
2,AUCUGUAUAAUCGACAGGC against BARD1,-1.42
3,UGCCUGGAGAGAGUGUACG against PGLYRP1,-0.292
4,UGCAUAGACAGAUUAAGCC against SEC22A,-0.0597
5,UUCGUGUAGACUGACCUUC against LRCH1,-9.4
6,UCUACAUCAAUCAAAUAUC against DUSP11,1.23
7,UUGUUGUCAAUGUUAAUCG against SNX29P1,-0.677
8,UCUGGUUCUUGUUGGGUAG against ECEL1,-2.81
9,UGCUGGAUCAGGGAGAUAG against TRPM2,-2.19
10,UUCGAUAGUAACAAAGUUC against PCDH9,-2.03
11,AAAACGAUCAAAAUCUGUC against RPL14,-2.5
12,UCUUGGAACAGGAUCUUCU against TAOK2,-0.173
13,UCUAUGGGCAGUGGCAUCU against GOLGA2P10,-1.07
14,UUGGUUGCAAAGGAACUCC against NAB1,-2.58
15,UAAUGCAUCUUCAAAAUUC against LOC730338,0.94
16,UCUGGAUUAACGGUGGUCU against NOVA1,-3.04
17,UUCUCGUUCUGUUAAGUUC against CCDC144B,0.479
18,AUAUUUAUUGGGCAGUGGA against PYDC1,-0.518
19,AUAGGGCACAUCUUGUAGG against CSDC2,0.0846
20,UUCGACCCAAGGUUUGUGC against DBF4,0.865
21,AAAGUAGUCACCUGGACCA against ODF3,-2.14
22,UCGCUUUCCUCCAGGGUAC against GNRH2,-0.382

row,Sequence,seed-corrected z-score
1,AACCGUUCCAUAUCAUCUC against BEX5,0.658
2,UUAGGUAAUACACUAUUUG against THAP2,0.091
3,UUCUGUAUUCUUCAGCGUG against OR4C16,-0.379
4,UUACGUUCUUGAAAGGCGG against IARS,1.47
5,UGAGAUUUGAUGAUUCUGC against OR7E24,0.344
6,UUUGAGUACUCCAAGAUGU against C20orf96,0.627
7,UAAUGUACAUCUCUCGUCC against CNGA1,-2.2
8,UGAAAUACGGAUGACAUUC against AKR1C3,-1.21
9,UAUGCGUUUUGGAGAUUCC against PARP8,-0.784
10,AUAGUACACGAUGAACUCG against RAMP3,-0.177
11,AAUGUAAGGCCUUAAAUCG against MRPS27,0.696
12,AAUGGUCUUGUUGGUCUCC against TSNARE1,-2.7
13,UUCCAUGUAAAACAAUUUC against PDE4D,0.777
14,UCUACAAGUAAUGAAGGCC against ZFP62,0.853
15,UUAUCUGCUUUAGAUUUGC against PYROXD1,-0.293
16,AAAGGGACACUGAUUCAGU against TRAM1,-2.59
17,AAAUAUCCCAUAAUCAGUG against LYZ,-0.541
18,UAUUAGCACAGUGUAAGGC against PDE10A,-0.276
19,UCUCCUGUAACAGACUCUG against ERICH1,0.83
20,UUACGGACAUCCGAUCUUC against DPYS,-0.0377
21,AGACUGUAAAAGAUCUGUG against CCDC106,-0.709
22,UUUCUGAUCAGGUCCAUGA against SLC1A6,-0.114
